Source: PubChem BioAssay
For some assays here: Measured potencies and affinities stand elsewhere. Activity calls are given as the source filed them.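 Rule for the calls, unless noted: active = primary screen active and over 50% activation in each of two duplicate runs; inactive = the rest.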

Key:
[1] = system: TRPC4 beta (transient receptor potential cation channel C4), mouse; test: activators of mouse TRPC4 channel, confirmation, cell-based, Fluo4 calcium, HEK293 TRPC4beta/mu-opioid, duplicates, 10 µM (AID 2426;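 active = fluorescence ratio normalized to control raised more than 50% in primary screen plus both repeat runs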); conditions: Fluo4 calcium fluorescence, at 10 µM; stronger effect = higher value
[2] = system: transient receptor potential cation channel C4 beta (TRPC4), mouse; test: activators of mouse TRPC4 channel, confirmation, cell-based, second round, Fluo4, HEK293 TRPC4beta/mu-opioid, 1 µM (AID 2461); conditions: Fluo4 calcium fluorescence, at 1 µM; stronger effect = higher value
[3] = system: TRPC4 (transient receptor potential cation channel C4 beta), mouse; test: positive allosteric modulators of mouse TRPC4, confirmation, cell-based, second round, Fluo-4, HEK293 TRPC4beta/mu-opioid, 1 µM (AID 2554;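 active = primary screen hit whose fluorescence ratio, in both repeats, exceeds the weak agonist control mean by 3 SD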); conditions: DAMGO EC20, Fluo-4 calcium flux, at 1 µM; stronger effect = higher value
[4] = system: TRPC4 beta (transient receptor potential cation channel C4), mouse; test: positive allosteric modulators of mouse TRPC4, confirmation, cell-based, Fluo-4, HEK293 TRPC4beta/mu-opioid (AID 2555;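 active = primary screen hit whose calcium fluorescence ratio, in both repeats, exceeds the weak agonist control mean by 3 SD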); conditions: DAMGO EC20, Fluo-4 calcium flux, at 10 µM; stronger effect = higher value
[5] = target: Short transient receptor potential channel 4 (Mus musculus) (UniProt Q9QUQ5); test: inhibitors of mouse TRPC4 channel, confirmation, cell-based, Fluo4, HEK293 TRPC4beta/mu-opioid (AID 2636;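 active = calcium signal cut by more than 3 SD below the full-agonist control yet still positive, in both repeats and the earlier primary screen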); conditions: DAMGO, Fluo4 calcium flux, at 10 µM; stronger effect = higher value
[6] = target: Short transient receptor potential channel 4 (Mus musculus) (UniProt Q9QUQ5); test: inhibitors of mouse TRPC4 channel, confirmation, cell-based, second round, Fluo4, HEK293 TRPC4beta/mu-opioid, 1 µM (AID 2637;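 active = calcium signal ratio cut to more than 3 SD under the fully stimulated control mean yet still positive, in both repeats and the primary screen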); conditions: Fluo4 calcium flux, DAMGO, at 1 µM; stronger effect = higher value
[7] = target: Short transient receptor potential channel 4 (Mus musculus) (UniProt Q9QUQ5); test: mouse TRPC4 channel activators, dose response, cell-based, HEK293 TRPC4/mu-opioid, Fluo-4 calcium (AID 434937;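 active = primary screen activator hit with a dose response curve and TRPC4 channel activation at any tested dose; inactive = no activation, no dose response, or not a primary hit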)
[8] = target: Short transient receptor potential channel 4 (Mus musculus) (UniProt Q9QUQ5); test: TRPC4 positive allosteric modulators, dose response, cell-based, HEK293 TRPC4/mu-opioid, Fluo-4 calcium, EC20 DAMGO (AID 434941;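 active = earlier screen potentiator hit that boosts the TRPC4 ion channel at some dose, with a dose response; inactive = no potentiation, no dose response, or not a prior hit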;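 note: calcium entry triggered by an EC20 dose of DAMGO at the co-expressed mu-opioid receptor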)
[9] = target: Short transient receptor potential channel 4 (Mus musculus) (UniProt Q9QUQ5); test: mouse TRPC4 channel inhibitors, dose response, cell-based, HEK293 TRPC4/mu-opioid, Fluo-4 calcium (AID 434942;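 active = primary screen inhibitor hit that blocks the TRPC4 channel at some tested dose, yielding a dose curve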)
[10] = target: Short transient receptor potential channel 6 (Mus musculus) (UniProt Q61143); test: inhibition of mouse TRPC6 channel, confirmation, selectivity assay for TRPC4 inhibitor project, cell-based, HEK293, membrane potential dye, duplicate (AID 434948;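 active = active in primary screen and both duplicates, each dropping signal beyond three positive-control SD with fluorescence still positive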); conditions: HEK293 TRPC6, membrane potential dye fluorescence, at 10 µM, stimulated with maximal-effect acetylcholine; stronger effect = higher value
[11] = target: Short transient receptor potential channel 6 (Mus musculus) (UniProt Q61143); test: activation of mouse TRPC6 channel, confirmation, selectivity assay for TRPC4 activator project, cell-based, HEK293, membrane potential dye, duplicate (AID 434950;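 active = membrane potential signal rise above negative control mean plus 3 SD in both duplicates, also active in the earlier TRPC4 screen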); conditions: HEK293 TRPC6, membrane potential fluorescence, at 10 µM; stronger effect = higher value
[12] = target: Short transient receptor potential channel 6 (Mus musculus) (UniProt Q61143); test: TRPC6 potentiation by TRPC4 potentiator hits, confirmation, selectivity assay for TRPC4 potentiator project, HEK293 cells, membrane potential dye, duplicate (AID 434952;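 active = compound raising the membrane signal above positive-control mean plus 3 SD in both repeats, and a primary screen hit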); conditions: HEK293 TRPC6, membrane potential dye fluorescence, at 10 µM, maximal acetylcholine added after compound; stronger effect = higher value
[13] = target: Short transient receptor potential channel 4 (Mus musculus) (UniProt Q9QUQ5); test: calcium flux activators in TRPC4/5HT1a cells, counter-screen for TRPC4 activator project, cell-based, second counter screen, HEK293 TRPC4/5HT1a, Fluo-4 (AID 434977;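 active = calcium signal rise above buffer-control mean plus 5 SD in both duplicates, and also a hit in the primary screen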); conditions: Fluo-4 calcium flux, at 10 µM; stronger effect = higher value
[14] = calcium flux inhibitors in TRPC4/5HT1a cells, confirmation, counter-screen for TRPC4 inhibitor project, cell-based, second counter screen, HEK293 TRPC4/5HT1a, Fluo-4 (AID 434978;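 active = primary screen active whose calcium signal fell more than 3 SD beyond the full-serotonin control mean in both duplicate plates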;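 note: serotonin given first at submaximal then at maximal dose after compound preincubation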); conditions: Fluo-4 calcium flux, at 10 µM, serotonin added to trigger calcium flux; stronger effect = higher value
[15] = system: TRPC4 (mouse), co-expressed with 5HT1a in HEK293; test: calcium flux potentiators in TRPC4/5HT1a cells, confirmation, counter-screen for TRPC4 potentiator project, cell-based, second counter screen, HEK293 TRPC4/5HT1a, Fluo-4 (AID 434979;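 active = signal rise over 3 SD above mean of control wells given weak agonist, in both repeats and first screen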); conditions: Fluo-4 calcium flux, at 10 µM, serotonin added at its EC20 dose; stronger effect = higher value
[16] = calcium flux activation in mu-opioid HEK293 cells, confirmation, counter-screen for TRPC4 activator project, cell-based, HEK293 mu-opioid receptor line (AID 449723;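 active = hit in primary screen, with calcium signal over 5 SD above buffer well mean in both duplicates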;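 note: counter screen cells carry the mu-opioid receptor alone and lack TRPC4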); conditions: Fluo-4 calcium fluorescence, at 10 µM; stronger effect = higher value
[17] = calcium flux enhancement in mu-opioid HEK293 cells, confirmation, counter-screen for TRPC4 allosteric potentiator project, cell-based, HEK293 mu-opioid receptor line (AID 449724;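 active = calcium signal rise more than 3 SD above the low-dose agonist control mean, in both duplicate plates and the primary screen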); conditions: Fluo-4 calcium flux, at 10 µM, compound added before EC20 DAMGO stimulus; stronger effect = higher value

Chain of Short transient receptor potential channel 6 (Mus musculus) (Q61143 whole entry, looked up): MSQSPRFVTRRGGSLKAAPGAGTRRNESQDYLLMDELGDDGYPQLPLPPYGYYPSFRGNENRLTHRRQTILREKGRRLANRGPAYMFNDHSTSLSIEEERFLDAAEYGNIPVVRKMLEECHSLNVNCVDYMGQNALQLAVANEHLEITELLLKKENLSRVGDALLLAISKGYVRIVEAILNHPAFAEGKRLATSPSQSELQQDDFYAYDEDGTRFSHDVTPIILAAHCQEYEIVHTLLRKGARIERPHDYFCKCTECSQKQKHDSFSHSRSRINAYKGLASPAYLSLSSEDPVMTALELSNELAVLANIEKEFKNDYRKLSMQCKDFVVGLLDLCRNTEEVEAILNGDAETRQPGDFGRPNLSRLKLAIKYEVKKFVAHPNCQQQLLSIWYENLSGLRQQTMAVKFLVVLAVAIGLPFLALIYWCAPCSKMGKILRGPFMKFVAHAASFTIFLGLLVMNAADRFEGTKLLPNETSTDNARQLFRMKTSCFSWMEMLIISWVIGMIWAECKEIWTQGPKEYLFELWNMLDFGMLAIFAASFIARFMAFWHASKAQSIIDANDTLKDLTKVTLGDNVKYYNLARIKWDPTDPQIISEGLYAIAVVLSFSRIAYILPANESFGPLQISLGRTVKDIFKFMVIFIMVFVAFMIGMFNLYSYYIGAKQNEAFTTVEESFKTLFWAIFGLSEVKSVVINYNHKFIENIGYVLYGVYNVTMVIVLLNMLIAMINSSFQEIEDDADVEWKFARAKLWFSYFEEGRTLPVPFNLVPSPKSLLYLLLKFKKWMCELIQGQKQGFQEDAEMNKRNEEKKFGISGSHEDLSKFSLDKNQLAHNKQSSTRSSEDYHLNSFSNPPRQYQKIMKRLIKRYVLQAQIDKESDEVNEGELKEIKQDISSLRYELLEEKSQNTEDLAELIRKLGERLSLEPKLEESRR
Chain of Short transient receptor potential channel 4 (Mus musculus) (Q9QUQ5 whole entry, looked up): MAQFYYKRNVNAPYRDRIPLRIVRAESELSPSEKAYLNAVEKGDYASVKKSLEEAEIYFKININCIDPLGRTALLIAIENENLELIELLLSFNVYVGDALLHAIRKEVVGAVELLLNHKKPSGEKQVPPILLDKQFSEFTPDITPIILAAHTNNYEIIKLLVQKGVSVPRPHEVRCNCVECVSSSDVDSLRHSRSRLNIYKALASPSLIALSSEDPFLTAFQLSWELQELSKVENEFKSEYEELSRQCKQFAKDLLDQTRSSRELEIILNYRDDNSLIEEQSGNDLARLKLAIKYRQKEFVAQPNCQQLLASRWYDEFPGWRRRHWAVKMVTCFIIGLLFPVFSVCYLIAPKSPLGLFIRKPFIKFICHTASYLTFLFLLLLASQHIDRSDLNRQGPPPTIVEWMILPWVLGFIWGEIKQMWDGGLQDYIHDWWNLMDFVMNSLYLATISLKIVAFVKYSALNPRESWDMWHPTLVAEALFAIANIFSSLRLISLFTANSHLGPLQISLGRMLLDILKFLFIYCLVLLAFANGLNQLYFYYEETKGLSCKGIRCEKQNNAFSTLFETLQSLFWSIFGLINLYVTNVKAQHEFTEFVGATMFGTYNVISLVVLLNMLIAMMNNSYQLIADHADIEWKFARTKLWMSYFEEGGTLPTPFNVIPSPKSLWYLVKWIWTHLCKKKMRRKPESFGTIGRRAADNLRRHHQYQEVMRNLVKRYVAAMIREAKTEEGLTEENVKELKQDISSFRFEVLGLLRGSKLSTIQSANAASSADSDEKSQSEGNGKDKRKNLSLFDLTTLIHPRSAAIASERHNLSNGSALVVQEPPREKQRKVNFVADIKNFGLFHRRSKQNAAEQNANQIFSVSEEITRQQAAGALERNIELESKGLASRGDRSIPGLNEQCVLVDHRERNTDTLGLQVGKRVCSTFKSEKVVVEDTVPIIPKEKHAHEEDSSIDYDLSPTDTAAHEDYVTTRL

| SMILES | outcome [1] | outcome [2] | outcome [3] | outcome [4] | outcome [5] | outcome [6] | outcome [7] | outcome [8] | outcome [9] | outcome [10] | outcome [11] | outcome [12] | outcome [13] | outcome [14] | outcome [15] | outcome [16] | outcome [17] | potentiation [4] | potentiation [15] |
| --- | --- | --- | --- | --- | --- | --- | --- | --- | --- | --- | --- | --- | --- | --- | --- | --- | --- | --- | --- |
| CSCC(C)N1CCC(CO)(CCCc2ccccc2)CC1 (centres undefined) | inactive | inactive | inactive | inactive | inactive | inactive | inactive | inactive | inactive | inactive | inactive | inactive | inactive | inactive | inactive | inactive | inactive |  |  |
| OCCNCc1cc(Br)ccc1OCc1ccccc1 | inactive | inactive | inactive | inactive | inactive | inactive | inactive | inactive | inactive | inactive | inactive | inactive | inactive | inactive | inactive | inactive | inactive |  |  |
| O=c1[nH]ncc(N2CCN(Cc3ccccc3)CC2)c1Cl | inactive | inactive | inactive | inactive | inactive | inactive | inactive | inactive | inactive | inactive | inactive | inactive | inactive | inactive | inactive | inactive | inactive |  |  |
| Cc1c(N2C(=O)/C(=C/c3ccccc3)SC2=S)c(=O)n(-c2ccccc2)n1C | inactive | inactive | inactive | inactive | inactive | inactive | inactive | inactive | inactive | inactive | inactive | inactive | inactive | inactive | inactive | inactive | inactive |  |  |
| O=C(C1CCCN(Cc2cccc(Cl)c2)C1)N1CCCCC1 (centres undefined) | inactive | inactive | inactive | inactive | inactive | inactive | inactive | inactive | inactive | inactive | inactive | inactive | inactive | inactive | inactive | inactive | inactive |  |  |
| O=C(Nc1nnc2n1CCS2)c1ccc(Br)o1 | inactive | inactive | inactive |  | inactive | inactive | inactive | inactive | inactive | inactive | inactive | inactive | inactive | inactive |  | inactive | inactive | 80% (active) | 56.3% (active) |
| O/N=C/c1cn(-c2ccccc2)nc1-c1ccc2c(c1)OCCO2 | inactive | inactive | inactive |  | inactive | inactive | inactive | inactive | inactive | inactive | inactive | inactive | inactive | inactive |  | inactive | inactive | 16% (active) | 29.3% (active) |
